The results in this text go back to the supplement of paper PMC10037445.

Whole data set: some 2,900 compounds, median “NF-kB SEAP reporter activity, fold change vs agonist alone” near 0.99, cut for the highest 2% near 2.6. Only a selection was taken, and the highest values are over-represented in it overall.

For assay [1], the system named is RAW-Dual. The assay is described as follows: NF-kB SEAP reporter activity, fold change vs agonist alone; higher = enhanced NF-kB activity. As to conditions: library stock concentration (final ~1000-fold dilution): 10 mM. In outline: (§1)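 Supernatant from RAW-Dual macrophages was read after 20 hours for IRF by QuantiLuc luminescence and for NF-κB by QuantiBlue absorbance at 620 nm. The cells (50,000 cells/well in DMEM, 384-well plates, 37 °C, 5% CO2) had received 50 nL of library stock by pin tool and, 1 h later, a PRR agonist. Reporter activity is expressed relative to agonist-alone wells as fold change, and wells were flagged cytotoxic if IncuCyte confluency was under 70% of agonist controls in both mask sets.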

The subject of assay [2] is RAW-Dual. In words: NF-kB SEAP reporter activity, fold change vs agonist alone; cytotoxicity flag (confluency mask): not cytotoxic; higher = enhanced NF-kB activity. An outline of the steps: as §1
For assay [3], the system named is RAW-Dual. The assay is described as follows: NF-kB SEAP reporter activity, fold change vs agonist alone; cytotoxicity flag (confluency mask): cytotoxic (confluency <70% of control); higher = enhanced NF-kB activity. In outline: as §1
Where [4] appears, read: cytotoxicity flag (confluency mask): not cytotoxic, agonist: Imiquimod (TLR7) […].
Setting [5] is: cytotoxicity flag (confluency mask): not cytotoxic, agonist: MPLA (TLR4) […].
Where [6] appears, read: agonist: ODN 1826 (TLR9) 0.5 ug/mL.
[7] abbreviates: agonist: Pam2CSK4 (TLR2/6) 0.1 ug/mL.
The mark [8] stands for this setting: agonist: Pam3CSK4 (TLR2/1) 0.1 ug/mL.

For `N#Cc1ccc(COCC2OC(n3c(NCc4ccc(Cl)c(Cl)c4)nc4c(N)ncnc43)C(O)C2O)cc1` (stereo not given), the “NF-kB SEAP reporter activity” value was 0.762 in the assay with RAW-Dual [1] (setting [4]) and 0.966 with RAW-Dual [1] (setting [5]).
`N#Cc1ccc(COCC2OC(n3c(NCc4ccc(Cl)c(Cl)c4)nc4c(N)ncnc43)C(O)C2O)cc1` (stereo not given) (library stock concentration (final ~1000-fold dilution): 10 mM): the “NF-kB SEAP reporter activity” value in the assay with RAW-Dual [2] (agonist: LPS (TLR4) 0.1 ug/mL) amounted to 0.934; with RAW-Dual [2] (setting [6]), 1.01; in the assay on RAW-Dual [2] (setting [7]), 0.742; in the assay with RAW-Dual [2] (setting [8]), 0.944.
For the molecule `Cc1ccc(NC(=O)Nc2cc(-c3ccccc3-c3nnn[nH]3)ccc2N(CC(C)C)CC(C)C)cc1` (library stock concentration (final ~1000-fold dilution): 10 mM), the “NF-kB SEAP reporter activity” value in the assay on RAW-Dual [3] (agonist: LPS (TLR4) 0.1 ug/mL) was found to be 1.16; with RAW-Dual [3] (setting [6]) it was 0.54; in the assay with RAW-Dual [3] (setting [7]), 0.207; with RAW-Dual [3] (setting [8]), 0.333.
Regarding `Cc1ccc(NC(=O)Nc2cc(-c3ccccc3-c3nnn[nH]3)ccc2N(CC(C)C)CC(C)C)cc1`, the “NF-kB SEAP reporter activity” value with RAW-Dual [1] (cytotoxicity flag (confluency mask): cytotoxic (confluency <70% of control), agonist: Imiquimod (TLR7) […]) is 0.81; in the assay with RAW-Dual [1] (cytotoxicity flag (confluency mask): cytotoxic (confluency <70% of control), agonist: MPLA (TLR4) […]), 1.25.
Consider `COc1ccc(CC(N)C(=O)NC2C(CO)OC(n3cnc4c(N(C)C)ncnc43)C2O)cc1.Cl.Cl` (stereo not given) (library stock concentration (final ~1000-fold dilution): 10 mM), for which the “NF-kB SEAP reporter activity” value in the assay with RAW-Dual [2] (agonist: LPS (TLR4) 0.1 ug/mL) is 0.584; in the assay on RAW-Dual [2] (setting [6]), 0.469; with RAW-Dual [2] (setting [7]), 0.13; in the assay on RAW-Dual [2] (setting [8]), 0.256.
As for `COc1ccc(CC(N)C(=O)NC2C(CO)OC(n3cnc4c(N(C)C)ncnc43)C2O)cc1.Cl.Cl` (stereo not given), the “NF-kB SEAP reporter activity” value with RAW-Dual [1] (setting [4]) stood at 0.438; in the assay with RAW-Dual [1] (setting [5]), 1.12.
For `NC(=O)c1cnc2[nH]ccc2c1NC1C2CC3CC1CC(O)(C3)C2` (stereo not given), in that order: 0.334 and 0.347.
For `NC(=O)c1cnc2[nH]ccc2c1NC1C2CC3CC1CC(O)(C3)C2` (stereo not given) (library stock concentration (final ~1000-fold dilution): 10 mM), the “NF-kB SEAP reporter activity” value amounted to 0.305 in the assay on RAW-Dual [2] (agonist: LPS (TLR4) 0.1 ug/mL), 0.398 in the assay with RAW-Dual [2] (setting [6]), 0.242 in the assay with RAW-Dual [2] (setting [7]) and 0.31 with RAW-Dual [2] (setting [8]).
For `CC(NC(=Nc1cccc2ncccc12)NC#N)c1ccccc1` (stereo not given), the figures for the “NF-kB SEAP reporter activity” value in the assay on RAW-Dual [1] (setting [4]) and in the assay with RAW-Dual [1] (setting [5]) were 0.897 and 1.12, respectively.
On to `CC(NC(=O)CCc1nc2ccccc2c(=O)[nH]1)c1ccccc1` (stereo not given) (library stock concentration (final ~1000-fold dilution): 10 mM), for which the “NF-kB SEAP reporter activity” value was found to be 0.987 in the assay with RAW-Dual [2] (agonist: LPS (TLR4) 0.1 ug/mL), 1.32 with RAW-Dual [2] (setting [6]), 0.95 in the assay on RAW-Dual [2] (setting [7]) and 1.25 in the assay with RAW-Dual [2] (setting [8]).
For `CC(NC(=O)CCc1nc2ccccc2c(=O)[nH]1)c1ccccc1` (stereo not given), the “NF-kB SEAP reporter activity” value in the assay with RAW-Dual [1] (setting [4]) and in the assay on RAW-Dual [1] (setting [5]) was 1.03 each time.
With `CC(C(=O)Nc1cccc(N=Cc2c(O)ccc3ccccc23)c1)c1ccccc1` (stereo not given) (library stock concentration (final ~1000-fold dilution): 10 mM), the “NF-kB SEAP reporter activity” value with RAW-Dual [2] (agonist: LPS (TLR4) 0.1 ug/mL) was 6.64; in the assay on RAW-Dual [2] (setting [6]) it was 2.52; with RAW-Dual [2] (setting [7]), 1.5; with RAW-Dual [2] (setting [8]) it was 1.74.
As to `CC(C(=O)Nc1cccc(N=Cc2c(O)ccc3ccccc23)c1)c1ccccc1` (stereo not given), the “NF-kB SEAP reporter activity” value in the assay on RAW-Dual [1] (setting [4]) is 1.67; in the assay with RAW-Dual [1] (setting [5]), 2.34.
Turning to `CC(NC(=O)c1ccccc1N=Cc1c(O)ccc2ccccc12)c1ccccc1` (stereo not given) (library stock concentration (final ~1000-fold dilution): 10 mM), the “NF-kB SEAP reporter activity” value amounted to 5.11 with RAW-Dual [2] (agonist: LPS (TLR4) 0.1 ug/mL), 1.72 in the assay with RAW-Dual [2] (setting [6]), 0.843 in the assay on RAW-Dual [2] (setting [7]) and 1.53 in the assay with RAW-Dual [2] (setting [8]).
On the same counts, the results for `CC(NC(=Nc1cccc2ncccc12)NC#N)c1ccccc1` (stereo not given) (library stock concentration (final ~1000-fold dilution): 10 mM) are 1.34, 1.07, 1.13 and 1.29.
Turning to `CC(NC(=O)c1ccccc1N=Cc1c(O)ccc2ccccc12)c1ccccc1` (stereo not given), the results for the “NF-kB SEAP reporter activity” value in the assay on RAW-Dual [1] (setting [4]) and in the assay with RAW-Dual [1] (setting [5]) were 1.56 and 2.25, respectively.
On the same counts, the results for `CCN1CCN(Cc2ccc(-c3cc4c(NC(C)c5ccccc5)ncnc4[nH]3)cc2)CC1` (stereo not given) are 1.59 and 0.93.
